# PubChem BioAssay (NCATS)
# Values joined by “and” are separate entries in the source; they are usually repeats but may differ in a detail not shown here. Identical values can stand only once. Results filed as inconclusive are left out. A call without a number means that no potency is given here. Values without a mark were called inactive. Active and inactive are the calls of the source. Calls follow the shape of the dose curve; as a rule, active = well fitted curve in the direction sought with a large enough effect; inconclusive = small, poorly fitted or top-dose-only effect, or another doubt; inactive = no such curve, though single readings can be large; an effect the other way counts as inactive or inconclusive.
# Legend:
# JEG-3 = test: Primary qHTS to identify gynecologic anti-cancer compounds using libraries of approved drugs and bioactive compounds (AID 1345084); settings: Gynecologic cancer cell panel viability, ATPlite luminescence, 48 h; series mostly up to 57.5 µM; also: nearly all actives have a fitted effect of over 55% in size
# How it was run: (§1)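 Five-concentration response, 48 h; readout is ATP-driven luciferase luminescence.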
# OV90 = test: as above; settings: Gynecologic cancer cell panel viability, ATPlite luminescence, 48 h; series mostly up to 57.5 µM
# How it was run: as §1
# Es-2 = test: as above; settings: Gynecologic cancer cell panel viability, ATPlite luminescence, 48 h; series mostly up to 57.5 µM
# How it was run: as §1
# HeLa = test: as above; settings: Gynecologic cancer cell panel viability, ATPlite luminescence, 48 h; series mostly up to 57.5 µM
# How it was run: as §1
# Hek293T = test: as above; settings: Gynecologic cancer cell panel viability, ATPlite luminescence, 48 h, control line for the selectivity index; series mostly up to 57.5 µM
# How it was run: as §1
# PA-1 = test: as above; settings: Gynecologic cancer cell panel viability, ATPlite luminescence, 48 h; series mostly up to 57.5 µM
# How it was run: as §1
# Tov-21-G = test: as above; settings: Gynecologic cancer cell panel viability, ATPlite luminescence, 48 h; series mostly up to 57.5 µM
# How it was run: as §1
# Tov112D = test: as above; settings: Gynecologic cancer cell panel viability, ATPlite luminescence, 48 h; series mostly up to 57.5 µM
# How it was run: as §1
# [1] = Drug repurposing screens with cells derived from glioblastoma tumor samples (AID 1345199); settings: GBM patient neurospheres viability, ATP luminescence, 48 h; also: nearly all actives have a fitted effect of over 40% in size
# How it was run: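 Four patient lines of CD133+ GBM neurospheres were screened at several concentrations; hits were retested in those lines plus three slower-growing GBM lines, using 48-hour treatment and ATP-based viability.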
# SKOV3 = test: Primary qHTS to identify gynecologic anti-cancer compounds using libraries of approved drugs and bioactive compounds (AID 1345084); settings: Gynecologic cancer cell panel viability, ATPlite luminescence, 48 h; series mostly up to 57.5 µM; also: nearly all actives have a fitted effect of over 55% in size
# How it was run: as §1
# [2] = at 45.9 µM (top of the series), tumour line B
# [3] = at 45.9 µM (top of the series), tumour line D
# [4] = at 46 µM (top of the series), tumour line A
# Potency is read from the fitted curve at half-maximal effect.
structure (smiles),measurement,setting,value
Fc1ccc(C(OCCN2CCN(CCCc3ccccc3)CC2)c2ccc(F)cc2)cc1,Potency,JEG-3,inactive
same,Potency,OV90,22.4 µM (active)
C#CCOC(C(=O)OCCN(C)C)(c1ccccc1)c1ccccc1,Potency,Es-2,inactive
same,Potency,HeLa,inactive
same,Potency,Hek293T,inactive
same,Potency,JEG-3,inactive
same,Potency,OV90,inactive
same,Potency,PA-1,inactive
same,Potency,Tov-21-G,inactive
same,Potency,Tov112D,inactive
same,"activity, negative = cell killing",[1]; [2],3.88%
same,"activity, negative = cell killing",[1]; [3],1.28%
N[C@@H](Cc1ccc(N(CCCl)CCCl)cc1)C(=O)O,Potency,HeLa,inactive
same,Potency,Hek293T,inactive
same,Potency,JEG-3,inactive
same,Potency,SKOV3,inactive
same,Potency,Tov-21-G,inactive
O=c1[nH]c2ccccc2n1C1CCN(CCCC(c2ccc(F)cc2)c2ccc(F)cc2)CC1,Potency,Es-2,inactive
same,Potency,HeLa,inactive
same,Potency,Hek293T,inactive
same,Potency,JEG-3,inactive
same,Potency,PA-1,inactive
same,Potency,Tov-21-G,inactive
same,Potency,Tov112D,inactive
same,Potency,[1]; tumour line A,2.82 µM (active)
same,Potency,[1]; tumour line B,8.91 µM (active)
same,Potency,[1]; tumour line D,5.62 µM (active)
CC[C@@H](CO)NC(=O)[C@@H]1C=C2c3cccc4[nH]cc(c34)C[C@H]2N(C)C1,Potency,Es-2,inactive
same,Potency,HeLa,inactive
same,Potency,Hek293T,inactive
same,Potency,OV90,inactive
same,Potency,PA-1,inactive
same,Potency,Tov-21-G,inactive
same,Potency,Tov112D,inactive
same,"activity, negative = cell killing",[1]; [4],16.5%
Clc1ccc(CCC(Cn2ccnc2)Sc2c(Cl)cccc2Cl)cc1 (stereo not drawn),Potency,Es-2,inactive
same,Potency,HeLa,inactive
same,Potency,JEG-3,inactive
same,Potency,Tov-21-G,inactive
same,Potency,Tov112D,inactive
same,"activity, negative = cell killing","[1]; at 21.2 µM (top of the series), tumour line B",-25.1%
same,Potency,[1]; tumour line A,1.12 µM (active)
Cc1cc(SCc2sc(-c3ccc(C(F)(F)F)c(F)c3)nc2C)ccc1OCC(=O)O,Potency,Es-2,inactive
same,Potency,HeLa,inactive
same,Potency,Hek293T,inactive
same,Potency,OV90,inactive
same,Potency,PA-1,inactive
same,Potency,Tov-21-G,inactive
same,Potency,Tov112D,inactive
C[C@]12CC[C@H]3[C@@H](CCC4=CC(=O)CC[C@@H]43)[C@@H]1CC[C@@H]2OC(=O)CCc1ccccc1,Potency,Es-2,inactive
same,Potency,HeLa,3.55 µM (active)
same,Potency,Hek293T,inactive
same,Potency,JEG-3,inactive
same,Potency,OV90,inactive
same,Potency,SKOV3,inactive
same,Potency,Tov-21-G,inactive
same,Potency,Tov112D,inactive
CCC(=O)C(CC(C)N(C)C)(c1ccccc1)c1ccccc1 (stereo not drawn),Potency,Es-2,inactive
same,Potency,HeLa,inactive
same,Potency,Hek293T,inactive
same,Potency,JEG-3,inactive
same,Potency,PA-1,inactive
same,Potency,Tov-21-G,inactive
same,Potency,Tov112D,inactive
COC[C@H]1OC(=O)c2coc3c2[C@@]1(C)C1=C(C3=O)C2CCC(=O)[C@@]2(C)C[C@H]1OC(C)=O (stereo partly drawn),Potency,Es-2,inactive
same,Potency,HeLa,inactive
same,Potency,Hek293T,inactive
same,Potency,JEG-3,inactive
same,Potency,OV90,inactive
same,Potency,Tov-21-G,inactive
same,Potency,Tov112D,inactive
C#CCN(C)[C@H](C)Cc1ccccc1,Potency,Es-2,inactive
same,Potency,HeLa,inactive
same,Potency,Hek293T,inactive
same,Potency,JEG-3,inactive
same,Potency,OV90,inactive
same,Potency,PA-1,inactive
same,Potency,Tov-21-G,inactive
same,Potency,Tov112D,inactive
same,"activity, negative = cell killing",[1]; [2],-10.5%
same,"activity, negative = cell killing",[1]; [3],-14.3%
same,"activity, negative = cell killing",[1]; [4],-47.6%
C=C1C[C@@H]2[C@H](CC[C@]3(C)C(=O)CC[C@@H]23)[C@@]2(C)C=CC(=O)C=C12,Potency,HeLa,inactive
same,Potency,SKOV3,inactive
same,Potency,Tov112D,inactive
same,Potency,[1]; tumour line A,12.6 µM (active)
COc1ccc(Cc2nccc3cc(OC)c(OC)cc23)cc1OC,Potency,OV90,11.2 µM (active)
same,Potency,SKOV3,25.1 µM (active)
same,Potency,Tov-21-G,inactive
same,Potency,Tov112D,inactive
CCC(C(N)=O)N1CCCC1=O (stereo not drawn),Potency,Es-2,inactive
same,Potency,HeLa,inactive
same,Potency,Hek293T,inactive
same,Potency,JEG-3,inactive
same,Potency,OV90,inactive
same,Potency,PA-1,inactive
same,Potency,Tov-21-G,inactive
same,Potency,Tov112D,inactive
same,"activity, negative = cell killing",[1]; [2],-7.31%
same,"activity, negative = cell killing",[1]; [3],-6.8%
same,"activity, negative = cell killing",[1]; [4],-24.9%
CNC(=O)N1N=C(c2ccc(N)cc2)c2cc3c(cc2CC1C)OCO3 (stereo not drawn),Potency,Es-2,inactive
same,Potency,JEG-3,inactive
same,Potency,PA-1,inactive
same,Potency,Tov-21-G,inactive
Oc1ccc(Cl)cc1Cc1ccccc1,Potency,Es-2,inactive
same,Potency,HeLa,inactive
same,Potency,Hek293T,inactive
same,Potency,JEG-3,inactive
same,Potency,PA-1,inactive
same,Potency,SKOV3,inactive
same,Potency,Tov-21-G,inactive
same,Potency,Tov112D,inactive
same,"activity, negative = cell killing",[1]; [2],-24.8%
CN(C)CCc1ccc(O)cc1,Potency,Es-2,inactive
same,Potency,HeLa,inactive
same,Potency,Hek293T,inactive
same,Potency,JEG-3,inactive
same,Potency,PA-1,inactive
same,Potency,SKOV3,inactive
same,Potency,Tov-21-G,inactive
same,Potency,Tov112D,inactive
same,"activity, negative = cell killing",[1]; [2],-0.64%
same,"activity, negative = cell killing",[1]; [3],-12.6%
C=C(C)[C@H]1Cc2c(ccc3c2O[C@@H]2COc4cc(OC)c(OC)cc4[C@@H]2C3=O)O1,Potency,Hek293T,891 nM (active)
same,Potency,PA-1,1.26 µM (active)
same,Potency,SKOV3,0.282 µM (active)
same,Potency,Tov-21-G,3.98 µM (active)
same,Potency,Tov112D,1.78 µM (active)
COc1ccc2c(c1OC)CN1CCc3cc4c(cc3C1C2)OCO4 (stereo not drawn),Potency,Es-2,inactive
same,Potency,HeLa,inactive
same,Potency,JEG-3,inactive
same,Potency,SKOV3,inactive
same,Potency,Tov-21-G,inactive
same,Potency,Tov112D,inactive
N#CC(C#N)=Cc1ccc(O)c(O)c1,Potency,Es-2,inactive
same,Potency,HeLa,inactive
same,Potency,Hek293T,inactive
same,Potency,OV90,inactive
same,Potency,SKOV3,inactive
same,Potency,Tov112D,inactive
CC(C)=CCOc1c2occc2cc2ccc(=O)oc12,Potency,Es-2,inactive
same,Potency,Hek293T,inactive
same,Potency,JEG-3,inactive
same,Potency,OV90,inactive
same,Potency,PA-1,inactive
same,Potency,Tov-21-G,inactive
same,Potency,Tov112D,inactive
same,"activity, negative = cell killing",[1]; [2],-6.14%
same,"activity, negative = cell killing",[1]; [3],-22.8%
same,Potency,[1]; tumour line A,17.8 µM (active)
c1ccc2c(c1)OCC(C1=NCCN1)O2 (stereo not drawn),Potency,Hek293T,28200 nM (active)
same,Potency,JEG-3,inactive
same,Potency,PA-1,15.8 µM (active)
same,Potency,Tov-21-G,15.8 µM (active)
CC(CCc1ccccc1)NC(C)C(O)c1ccc(O)cc1 (stereo not drawn),Potency,Es-2,inactive
same,Potency,HeLa,inactive
same,Potency,Hek293T,inactive
same,Potency,JEG-3,inactive
same,Potency,SKOV3,inactive
same,Potency,Tov-21-G,inactive
same,Potency,Tov112D,inactive
same,"activity, negative = cell killing",[1]; [2],-9.92%
same,"activity, negative = cell killing",[1]; [3],2.61%
same,Potency,[1]; tumour line A,14.1 µM (active)
C[C@H]1O[C@@H](O[C@H]2[C@@H](O)C[C@H](O[C@H]3[C@@H](O)C[C@H](O[C@H]4CC[C@@]5(C)[C@H](CC[C@@H]6[C@@H]5CC[C@]5(C)[C@@H](C7=CC(=O)OC7)CC[C@]65O)C4)O[C@@H]3C)O[C@@H]2C)C[C@H](O)[C@@H]1O,Potency,Es-2,282 nM (active) and 100 nM (active)
same,Potency,HeLa,282 nM (active) and 89.1 nM (active)
same,Potency,Hek293T,282 nM (active) and 224 nM (active)
same,Potency,OV90,0.708 µM (active)
same,Potency,PA-1,282 nM (active) and 126 nM (active)
same,Potency,SKOV3,251 nM (active) and 112 nM (active)
same,Potency,Tov-21-G,112 nM (active) and 100 nM (active)
same,Potency,Tov112D,0.0891 µM (active)
CCC(COC(=O)c1cc(OC)c(OC)c(OC)c1)(c1ccccc1)N(C)C (stereo not drawn),Potency,Es-2,inactive
same,Potency,HeLa,inactive
same,Potency,JEG-3,inactive
same,Potency,OV90,inactive
same,Potency,PA-1,inactive
same,Potency,Tov-21-G,inactive
same,Potency,Tov112D,inactive
CO[C@]12CC[C@@]3(C[C@@H]1[C@](C)(O)C(C)(C)C)[C@@H]1Cc4ccc(O)c5c4[C@@]3(CCN1CC1CC1)[C@H]2O5,Potency,JEG-3,inactive
CCCC1CCCCN1 (stereo not drawn),Potency,Es-2,inactive
same,Potency,HeLa,inactive
same,Potency,JEG-3,inactive
same,Potency,OV90,inactive
same,Potency,PA-1,inactive
same,Potency,SKOV3,inactive
same,Potency,Tov-21-G,inactive
same,Potency,Tov112D,inactive
same,"activity, negative = cell killing",[1]; [2],-22.5%
same,"activity, negative = cell killing",[1]; [3],-32.7%
Clc1ccc(COC(Cn2ccnc2)c2ccc(Cl)cc2Cl)cc1 (stereo not drawn),Potency,Hek293T,inactive
same,Potency,JEG-3,inactive
same,Potency,OV90,17.8 µM (active)
same,Potency,SKOV3,28.2 µM (active)
same,Potency,[1]; tumour line A,2.24 µM (active)
same,Potency,[1]; tumour line D,12.6 µM (active)
c1ccc(C2CC2)c(OCC2=NCCN2)c1,Potency,Es-2,inactive
same,Potency,HeLa,inactive
same,Potency,Hek293T,inactive
same,Potency,JEG-3,inactive
same,Potency,OV90,inactive
same,Potency,SKOV3,inactive
same,Potency,Tov-21-G,inactive
same,Potency,Tov112D,inactive
same,"activity, negative = cell killing",[1]; [2],-20.7%
same,"activity, negative = cell killing",[1]; [3],-19.1%
same,Potency,[1]; tumour line A,11.2 µM (active)
CCOC(=O)C1(c2ccccc2)CCN(CCC(C#N)(c2ccccc2)c2ccccc2)CC1,Potency,HeLa,inactive
same,Potency,JEG-3,inactive
same,Potency,SKOV3,inactive
same,Potency,Tov-21-G,inactive
same,Potency,Tov112D,inactive
